Each structure is given as a SMILES string. Measured potencies and affinities stand elsewhere. Unmarked numbers belong to inactive results. The rule behind the calls is not given here.
Note: 0% is about no effect.

For this test the following is noted: Ebola virus entry assay, green fluorescence channel.
Regarding `Cc1ccc(C(=O)c2ccc(CC(=O)O)n2C)cc1`, the efficacy was 11.5%.
For `COc1cc(O)cc(O)c1`, the efficacy is 16.6%.
Consider `COc1cc2c(Nc3ccc(Br)cc3F)ncnc2cc1OCC1CCN(C)CC1`, for which the efficacy was 16.7%.
For the compound `O=C(N/N=C/c1ccc([N+](=O)[O-])o1)c1ccc(O)cc1`, the efficacy was 14.6%.
`O=C1NCC2(CCN(CCc3ccccc3)CC2)O1`: the efficacy is 10.9%.
In the case of `O=C1OC(CCN2CCCCC2)OC1(c1ccccc1)c1ccccc1` (stereo unspecified), the efficacy was -23.4%.
Next, `N#C[C@H]1C[C@H]2C[C@@H]2N1C(=O)[C@@H](N)C12CC3CC(CC(O)(C3)C1)C2`: -19.1%.
The figure for `COc1ccc2c(c1)c(CC(=O)OC/C=C(\C)CC/C=C(\C)CCC=C(C)C)c(C)n2C(=O)c1ccc(Cl)cc1` is 62.6%; for `C#C[C@]1(O)CC[C@H]2[C@@H]3CCC4=CC(=O)CC[C@@H]4[C@H]3CC[C@@]21CC` it is 10.4%; for `CN(CC1(C)CCCO1)S(=O)(=O)c1ccc(Cl)c(S(N)(=O)=O)c1` (stereo unspecified) it is -11%.
The figure for `C[C@H]1[C@@H]2Cc3ccc(O)cc3[C@@]1(C)CCN2C` is 67.4%.
Take `C[C@]12CC[C@H]3[C@@H](CCC4=CC(=O)CC[C@@H]43)[C@@H]1CC[C@@H]2OC(=O)CCC1CCCCC1`: the efficacy was -18.4%.
On to `NNc1ccccc1`, for which the efficacy was -13.5%.
With `CCOC(=O)c1ccc(OCCN2C[C@H](O)[C@@H](O)[C@H](O)[C@H]2CO)cc1`, the efficacy is -12.9%.
Take `COc1ccc(C(=O)c2ccccc2O)c(O)c1`: the efficacy is -11.1%.
Next, `O=C(O)c1ccccc1S`: 16.8%; `N#CSCC(=O)O`: -33.9%; `CC(=O)OCC(COC(C)=O)OC(C)=O`: 12.7%.
The figure for `OC1(c2ccccc2)CCNCC1` is 9.98%; for `O=c1[nH]c2ccccc2n1C1CCNCC1` it is -18%; for `Nc1ccc(S(=O)(=O)NCc2ccccc2)cc1` it is 27.6%.
